Data taken from ChEMBL document CHEMBL1961873, “Compounds: GSK PKIS; Assays: Nanosyn kinase panel” (2012).

Assays:
[1] = biological target: Tyrosine-protein kinase receptor UFO (Homo sapiens) (UniProt P30530); details: at 1 µM
[2] = biological target: Tyrosine-protein kinase Blk (Homo sapiens) (UniProt P51451); details: at 0.1 µM
[3] = biological target: Tyrosine-protein kinase Blk (Homo sapiens) (UniProt P51451); details: at 1 µM
[4] = biological target: T1, Cytoplasmic tyrosine-protein kinase BMX (Homo sapiens) (UniProt P51813); details: at 0.1 µM
T1 sequence (whole entry): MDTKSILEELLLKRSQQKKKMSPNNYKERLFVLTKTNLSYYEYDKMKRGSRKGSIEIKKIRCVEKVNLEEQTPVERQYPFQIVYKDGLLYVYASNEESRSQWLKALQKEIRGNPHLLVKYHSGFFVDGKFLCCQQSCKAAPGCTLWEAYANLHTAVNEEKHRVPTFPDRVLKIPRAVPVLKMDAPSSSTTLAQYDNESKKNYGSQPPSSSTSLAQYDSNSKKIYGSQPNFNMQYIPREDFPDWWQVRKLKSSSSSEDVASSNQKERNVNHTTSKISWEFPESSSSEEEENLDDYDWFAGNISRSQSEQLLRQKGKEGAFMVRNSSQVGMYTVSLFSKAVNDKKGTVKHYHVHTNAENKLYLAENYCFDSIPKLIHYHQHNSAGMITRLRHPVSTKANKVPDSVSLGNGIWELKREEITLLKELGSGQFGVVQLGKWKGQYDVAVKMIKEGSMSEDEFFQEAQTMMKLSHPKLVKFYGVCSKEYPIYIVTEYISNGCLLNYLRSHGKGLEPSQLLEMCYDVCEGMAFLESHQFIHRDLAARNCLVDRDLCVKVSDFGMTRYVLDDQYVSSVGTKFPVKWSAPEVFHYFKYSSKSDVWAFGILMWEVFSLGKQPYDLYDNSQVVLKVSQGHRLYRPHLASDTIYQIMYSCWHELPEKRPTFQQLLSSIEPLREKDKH

[5] = biological target: T1, Cytoplasmic tyrosine-protein kinase BMX (Homo sapiens); details: at 1 µM
[6] = biological target: Protein-tyrosine kinase 6 (Homo sapiens) (UniProt Q13882); details: at 0.1 µM
[7] = biological target: Protein-tyrosine kinase 6 (Homo sapiens) (UniProt Q13882); details: at 1 µM
[8] = biological target: Tyrosine-protein kinase BTK (Homo sapiens) (UniProt Q06187); details: at 0.1 µM
[9] = biological target: Tyrosine-protein kinase BTK (Homo sapiens) (UniProt Q06187); details: at 1 µM
[10] = biological target: Tyrosine-protein kinase CSK (Homo sapiens) (UniProt P41240); details: at 0.1 µM
[11] = biological target: Tyrosine-protein kinase CSK (Homo sapiens) (UniProt P41240); details: at 1 µM
[12] = biological target: T2, Discoidin domain-containing receptor 2 (Homo sapiens) (UniProt Q16832); details: at 0.1 µM
T2 sequence (whole entry): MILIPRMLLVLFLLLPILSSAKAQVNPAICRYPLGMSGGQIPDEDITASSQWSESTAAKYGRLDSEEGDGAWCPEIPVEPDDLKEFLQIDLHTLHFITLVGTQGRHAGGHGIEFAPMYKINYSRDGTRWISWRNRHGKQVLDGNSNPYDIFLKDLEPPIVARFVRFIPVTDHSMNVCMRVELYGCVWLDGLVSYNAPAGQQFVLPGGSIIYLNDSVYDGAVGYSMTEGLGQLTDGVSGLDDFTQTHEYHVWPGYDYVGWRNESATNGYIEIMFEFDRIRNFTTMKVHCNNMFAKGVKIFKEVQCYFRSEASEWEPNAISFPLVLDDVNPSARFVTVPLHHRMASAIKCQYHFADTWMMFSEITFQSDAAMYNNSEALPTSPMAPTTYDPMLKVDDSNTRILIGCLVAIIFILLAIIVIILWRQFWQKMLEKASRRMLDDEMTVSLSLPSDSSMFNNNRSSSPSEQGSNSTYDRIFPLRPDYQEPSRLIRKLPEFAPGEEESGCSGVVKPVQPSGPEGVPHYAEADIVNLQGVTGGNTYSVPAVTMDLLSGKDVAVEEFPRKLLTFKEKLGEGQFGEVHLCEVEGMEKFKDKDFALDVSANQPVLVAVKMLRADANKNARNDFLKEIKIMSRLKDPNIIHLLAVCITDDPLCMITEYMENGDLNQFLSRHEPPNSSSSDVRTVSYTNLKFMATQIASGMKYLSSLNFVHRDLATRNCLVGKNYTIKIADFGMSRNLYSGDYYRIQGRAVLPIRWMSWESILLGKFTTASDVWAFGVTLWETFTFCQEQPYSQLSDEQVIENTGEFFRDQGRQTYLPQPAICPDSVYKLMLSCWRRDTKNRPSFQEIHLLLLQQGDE

[13] = biological target: T2, Discoidin domain-containing receptor 2 (Homo sapiens); details: at 1 µM
[14] = biological target: Epidermal growth factor receptor (Homo sapiens) (UniProt P00533); details: at 0.1 µM
[15] = biological target: Epidermal growth factor receptor (Homo sapiens) (UniProt P00533); details: at 1 µM
[16] = system: Epidermal growth factor receptor (Homo sapiens), P00533 [L858R]; details: at 0.1 µM
[17] = system: Epidermal growth factor receptor (Homo sapiens), P00533 [L858R]; details: at 1 µM
[18] = system: Epidermal growth factor receptor (Homo sapiens), P00533 [L861Q]; details: at 0.1 µM
[19] = system: Epidermal growth factor receptor (Homo sapiens), P00533 [L861Q]; details: at 1 µM
[20] = system: Epidermal growth factor receptor (Homo sapiens), P00533 [T790M]; details: at 0.1 µM

Sequence of Epidermal growth factor receptor (Homo sapiens), P00533 [L858R] (P00533 whole entry L858R): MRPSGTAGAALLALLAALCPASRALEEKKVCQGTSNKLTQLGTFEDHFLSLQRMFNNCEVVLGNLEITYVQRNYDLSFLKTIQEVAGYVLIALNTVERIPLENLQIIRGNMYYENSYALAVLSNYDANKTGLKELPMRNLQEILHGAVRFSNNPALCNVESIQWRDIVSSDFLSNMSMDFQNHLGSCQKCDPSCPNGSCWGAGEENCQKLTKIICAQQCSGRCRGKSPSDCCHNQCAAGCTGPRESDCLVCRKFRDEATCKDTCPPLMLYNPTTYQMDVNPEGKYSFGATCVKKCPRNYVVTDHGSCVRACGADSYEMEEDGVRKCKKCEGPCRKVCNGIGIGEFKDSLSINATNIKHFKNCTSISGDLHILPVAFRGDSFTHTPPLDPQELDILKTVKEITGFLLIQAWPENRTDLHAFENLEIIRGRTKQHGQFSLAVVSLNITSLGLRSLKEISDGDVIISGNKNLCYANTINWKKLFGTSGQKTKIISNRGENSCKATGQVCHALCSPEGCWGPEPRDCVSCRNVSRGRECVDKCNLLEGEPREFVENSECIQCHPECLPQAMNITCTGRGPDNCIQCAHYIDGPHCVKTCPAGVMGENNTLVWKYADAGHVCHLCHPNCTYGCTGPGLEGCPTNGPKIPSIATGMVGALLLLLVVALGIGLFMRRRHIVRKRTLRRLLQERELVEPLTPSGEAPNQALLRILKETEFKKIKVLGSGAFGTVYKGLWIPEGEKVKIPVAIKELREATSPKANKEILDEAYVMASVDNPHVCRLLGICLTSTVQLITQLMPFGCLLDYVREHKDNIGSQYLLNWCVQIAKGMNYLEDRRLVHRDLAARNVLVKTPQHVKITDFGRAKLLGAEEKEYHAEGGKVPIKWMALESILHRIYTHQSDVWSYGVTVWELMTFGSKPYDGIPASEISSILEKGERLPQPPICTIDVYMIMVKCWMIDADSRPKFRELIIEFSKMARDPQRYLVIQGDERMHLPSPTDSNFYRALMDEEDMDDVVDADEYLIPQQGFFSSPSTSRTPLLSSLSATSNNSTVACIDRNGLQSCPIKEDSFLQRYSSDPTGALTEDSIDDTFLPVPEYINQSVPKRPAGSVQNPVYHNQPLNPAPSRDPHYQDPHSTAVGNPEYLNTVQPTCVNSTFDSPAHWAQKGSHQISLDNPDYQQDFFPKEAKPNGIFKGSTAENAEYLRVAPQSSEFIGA
Sequence of Tyrosine-protein kinase CSK (Homo sapiens) (P41240 2-450 limits assumed): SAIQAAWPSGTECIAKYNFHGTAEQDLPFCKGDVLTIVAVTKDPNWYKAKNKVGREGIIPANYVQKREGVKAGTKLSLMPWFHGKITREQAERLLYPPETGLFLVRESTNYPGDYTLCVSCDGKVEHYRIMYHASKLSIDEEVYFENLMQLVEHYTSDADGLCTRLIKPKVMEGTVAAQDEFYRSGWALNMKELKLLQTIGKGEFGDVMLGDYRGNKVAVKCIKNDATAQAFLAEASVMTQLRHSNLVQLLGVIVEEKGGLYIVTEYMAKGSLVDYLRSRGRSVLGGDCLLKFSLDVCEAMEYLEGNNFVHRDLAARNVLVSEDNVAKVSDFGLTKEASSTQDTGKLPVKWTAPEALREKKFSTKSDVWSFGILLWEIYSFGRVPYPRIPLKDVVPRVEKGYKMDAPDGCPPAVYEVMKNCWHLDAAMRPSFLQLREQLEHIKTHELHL
Sequence of Tyrosine-protein kinase Blk (Homo sapiens) (P51451 2-505 limits assumed): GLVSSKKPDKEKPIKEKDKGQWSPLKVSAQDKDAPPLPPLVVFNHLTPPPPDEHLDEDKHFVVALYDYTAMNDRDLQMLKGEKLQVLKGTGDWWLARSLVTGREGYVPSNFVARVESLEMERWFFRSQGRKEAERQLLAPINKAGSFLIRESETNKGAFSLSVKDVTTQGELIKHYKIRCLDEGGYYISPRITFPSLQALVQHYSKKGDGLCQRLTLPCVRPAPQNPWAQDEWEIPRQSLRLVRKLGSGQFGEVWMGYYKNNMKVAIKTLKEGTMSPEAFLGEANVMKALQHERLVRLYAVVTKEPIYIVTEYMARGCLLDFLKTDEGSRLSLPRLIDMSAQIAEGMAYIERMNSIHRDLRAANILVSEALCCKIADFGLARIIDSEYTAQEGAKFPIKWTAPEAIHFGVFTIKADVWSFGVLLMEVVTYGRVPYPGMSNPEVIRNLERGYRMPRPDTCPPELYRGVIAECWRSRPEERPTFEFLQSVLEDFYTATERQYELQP
Sequence of Epidermal growth factor receptor (Homo sapiens) (P00533 whole entry): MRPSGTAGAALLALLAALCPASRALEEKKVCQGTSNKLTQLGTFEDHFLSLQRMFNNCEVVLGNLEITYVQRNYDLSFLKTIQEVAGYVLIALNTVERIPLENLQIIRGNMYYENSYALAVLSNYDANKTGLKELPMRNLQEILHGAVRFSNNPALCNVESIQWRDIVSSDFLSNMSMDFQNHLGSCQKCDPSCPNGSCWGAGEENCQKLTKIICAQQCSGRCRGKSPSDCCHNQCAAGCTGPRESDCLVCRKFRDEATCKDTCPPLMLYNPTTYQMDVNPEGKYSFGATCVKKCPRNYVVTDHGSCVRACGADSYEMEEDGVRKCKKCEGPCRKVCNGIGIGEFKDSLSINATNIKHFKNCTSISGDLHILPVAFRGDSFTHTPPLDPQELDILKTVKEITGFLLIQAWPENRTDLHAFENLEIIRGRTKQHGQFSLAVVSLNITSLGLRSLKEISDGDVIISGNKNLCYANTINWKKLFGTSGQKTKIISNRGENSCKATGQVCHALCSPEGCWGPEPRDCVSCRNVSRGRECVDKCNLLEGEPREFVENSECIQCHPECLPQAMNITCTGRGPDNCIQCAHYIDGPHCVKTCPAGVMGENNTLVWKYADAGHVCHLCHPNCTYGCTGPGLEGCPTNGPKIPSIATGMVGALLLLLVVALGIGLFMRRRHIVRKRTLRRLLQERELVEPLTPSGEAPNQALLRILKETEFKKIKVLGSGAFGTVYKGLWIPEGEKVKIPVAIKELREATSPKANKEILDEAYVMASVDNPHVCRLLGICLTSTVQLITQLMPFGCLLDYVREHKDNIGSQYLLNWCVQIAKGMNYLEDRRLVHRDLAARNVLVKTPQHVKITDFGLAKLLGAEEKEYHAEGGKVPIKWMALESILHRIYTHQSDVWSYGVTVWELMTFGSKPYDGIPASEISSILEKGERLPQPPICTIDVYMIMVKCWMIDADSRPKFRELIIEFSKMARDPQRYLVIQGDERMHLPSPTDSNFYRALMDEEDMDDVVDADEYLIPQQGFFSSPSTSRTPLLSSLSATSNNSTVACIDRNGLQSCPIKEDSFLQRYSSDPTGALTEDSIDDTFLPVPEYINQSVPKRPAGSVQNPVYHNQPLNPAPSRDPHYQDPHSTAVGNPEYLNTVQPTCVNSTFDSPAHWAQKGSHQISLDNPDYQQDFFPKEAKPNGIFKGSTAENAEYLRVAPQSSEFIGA
Sequence of Epidermal growth factor receptor (Homo sapiens), P00533 [L861Q] (P00533 whole entry L861Q): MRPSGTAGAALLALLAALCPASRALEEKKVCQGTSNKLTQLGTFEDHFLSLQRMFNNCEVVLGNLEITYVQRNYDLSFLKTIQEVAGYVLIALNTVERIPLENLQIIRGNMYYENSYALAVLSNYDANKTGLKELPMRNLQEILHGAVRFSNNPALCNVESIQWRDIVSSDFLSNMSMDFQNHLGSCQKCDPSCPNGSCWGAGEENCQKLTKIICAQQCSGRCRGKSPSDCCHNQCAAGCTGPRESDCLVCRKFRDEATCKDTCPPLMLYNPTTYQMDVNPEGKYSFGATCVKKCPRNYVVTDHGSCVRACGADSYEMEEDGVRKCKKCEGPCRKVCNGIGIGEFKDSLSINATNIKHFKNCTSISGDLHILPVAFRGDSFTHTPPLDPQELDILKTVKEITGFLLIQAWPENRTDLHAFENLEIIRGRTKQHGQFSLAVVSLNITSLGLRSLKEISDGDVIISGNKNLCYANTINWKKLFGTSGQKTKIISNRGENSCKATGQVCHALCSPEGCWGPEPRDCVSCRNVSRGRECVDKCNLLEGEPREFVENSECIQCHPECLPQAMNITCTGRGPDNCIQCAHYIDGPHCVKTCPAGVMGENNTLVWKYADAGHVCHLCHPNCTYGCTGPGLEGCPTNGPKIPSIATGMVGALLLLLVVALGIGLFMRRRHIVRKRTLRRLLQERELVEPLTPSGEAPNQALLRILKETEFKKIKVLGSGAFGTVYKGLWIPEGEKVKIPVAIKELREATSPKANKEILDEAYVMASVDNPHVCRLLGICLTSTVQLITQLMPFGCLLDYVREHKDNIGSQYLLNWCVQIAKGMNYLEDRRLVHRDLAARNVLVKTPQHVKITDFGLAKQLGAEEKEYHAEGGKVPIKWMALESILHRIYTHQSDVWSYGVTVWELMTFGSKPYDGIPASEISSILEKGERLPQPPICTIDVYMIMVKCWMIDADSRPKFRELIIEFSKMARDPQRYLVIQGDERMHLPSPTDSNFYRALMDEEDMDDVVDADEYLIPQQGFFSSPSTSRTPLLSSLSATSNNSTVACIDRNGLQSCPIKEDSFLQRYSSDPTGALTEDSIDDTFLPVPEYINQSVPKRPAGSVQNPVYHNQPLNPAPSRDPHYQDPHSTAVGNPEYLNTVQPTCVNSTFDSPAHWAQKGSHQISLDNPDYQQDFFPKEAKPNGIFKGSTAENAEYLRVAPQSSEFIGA
Sequence of Protein-tyrosine kinase 6 (Homo sapiens) (Q13882 whole entry, looked up): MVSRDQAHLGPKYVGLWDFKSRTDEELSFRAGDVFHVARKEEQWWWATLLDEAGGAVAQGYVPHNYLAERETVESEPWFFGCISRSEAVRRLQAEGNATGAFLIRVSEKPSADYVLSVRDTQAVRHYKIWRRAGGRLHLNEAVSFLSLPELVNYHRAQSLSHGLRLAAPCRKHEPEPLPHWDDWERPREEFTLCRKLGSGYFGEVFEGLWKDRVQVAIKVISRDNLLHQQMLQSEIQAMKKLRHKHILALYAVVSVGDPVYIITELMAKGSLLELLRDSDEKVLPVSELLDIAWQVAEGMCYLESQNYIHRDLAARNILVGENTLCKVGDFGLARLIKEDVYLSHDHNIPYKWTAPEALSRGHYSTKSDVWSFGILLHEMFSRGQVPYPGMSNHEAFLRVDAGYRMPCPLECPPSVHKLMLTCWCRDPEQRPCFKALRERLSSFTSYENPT

Compound | inhibition [1] [%] | inhibition [2] [%] | inhibition [3] [%] | inhibition [4] [%] | inhibition [5] [%] | inhibition [6] [%] | inhibition [7] [%] | inhibition [8] [%] | inhibition [9] [%] | inhibition [10] [%] | inhibition [11] [%] | inhibition [12] [%] | inhibition [13] [%] | inhibition [14] [%] | inhibition [15] [%] | inhibition [16] [%] | inhibition [17] [%] | inhibition [18] [%] | inhibition [19] [%] | inhibition [20] [%]
c1ccc(-c2n[nH]cc2-c2ccnc(-c3ccc(OCCn4ccnc4)cc3)c2)nc1 | -0.26 | -0.32 | 1.78 | -0.48 | 0.53 | 2.69 | 8.22 | 0.31 | -1.64 | 1 | 1.94 | 0.36 | 1.9 | 0.25 | 5.66 | 1.97 | 24.5 | -0.83 | 5.84 | -1.24
CS(=O)(=O)CCNCc1ccc(-c2ccc3ncnc(Nc4ccc(OCc5ccccc5)cc4)c3c2)o1 | -1.88 | 3.85 | 14.1 | 3.59 | 8.85 | 2.05 | 13.7 | 0.51 | 6.4 | 5.85 | 9.28 | 1.74 | 2.07 | 83.8 | 94.1 | 31.4 | 71.2 | 33 | 55.7 | 4.15
CCN1CCC(C(=O)Nc2n[nH]c3nnc(-c4cccc(F)c4F)cc23)CC1 | 2.22 | 0.62 | 2.33 | -0.1 | 1.04 | -0.63 | -0.63 | 0 | -0.5 | 2.49 | -0.26 | 1.13 | 1.17 | 1.21 | 2.27 | -0.75 | 1.38 | -0.05 | -0.76 | -1.59
CS(=O)(=O)Nc1ccc(-c2ccc3c(NC(=O)C4CC4)n[nH]c3c2)cc1 | 0.24 | 2.19 | 9.5 | -5.43 | 4.64 | 1.77 | 2.53 | 1 | 1.7 | 3.59 | 0.41 | 1.42 | 0.51 | -0.2 | 2.27 | 2.52 | -0.4 | 2.28 | -2.37 | 2.21
CS(=O)(=O)CCNCc1ccc(-c2ccc3ncnc(Nc4ccc(OCc5cccc(C(F)(F)F)c5)cc4)c3c2)o1 | -5.12 | 2.51 | 6.32 | 3.21 | 6.44 | 2.67 | 3.19 | -2.4 | 0.46 | 2.05 | 3.02 | 0.91 | 2.9 | 15.5 | 58.8 | 6.17 | 26.7 | 14.4 | 34.4 | 0.24
CCS(=O)(=O)c1ccc(OC)c(Nc2ncc(-c3cccc(F)c3)o2)c1 | -5.62 | 21.3 | 73.8 | 1.13 | 33 | 9.28 | 29.8 | 3.65 | 28.6 | 7.64 | 17.9 | 5.27 | 28.3 | 3.05 | 9.19 | 9.54 | 20.1 | 4.09 | 8.2 | 3.64
CS(=O)(=O)CCNCc1ccoc1-c1ccc2ncnc(Nc3ccc(OCc4ccccc4)cc3)c2c1 | 1.55 | 0.99 | 7.84 | 1.55 | 3.4 | 1.71 | 8.3 | 0.01 | 0.8 | 2.96 | 4.64 | 5.97 | 7.08 | 66.8 | 86.2 | 14.5 | 51.2 | 25.4 | 42.1 | 0.03
NC(=O)c1ccc2c(-c3ccnc(NCCCO)n3)c(-c3ccc(F)cc3)nn2c1 | 0.42 | 2.21 | 6.11 | 1.45 | 9.25 | 6.4 | 17.1 | 0.41 | 0.35 | 6.17 | 7.7 | 4.1 | 22.4 | 1.88 | 17.3 | 10.1 | 50.6 | 4.58 | 16.6 | 2.86
COc1cc(N2CCN(C(C)C)CC2)ccc1Nc1nc(Nc2cccc(F)c2C(=O)O)c2cc[nH]c2n1 | 37.3 | 2.92 | 4.31 | 2.19 | 4.13 | 4.63 | 8.17 | -0.37 | 0.06 | 5.06 | 7.02 | 1.68 | 1.98 | 0.15 | 3.33 | 4.84 | 12.6 | 4.97 | 5.54 | 6.09
